The source made the active and inactive calls. Rule for the calls: active = hit-call score of the fitted dose curve at least 0.9, where 1 is the maximum; inactive = score below 0.9.
Assays:
[1] = APR_HepG2_P-H2AX_72hr: Apredica 72-hour HepG2 Assay for H2AX Phosphorylation (AID 2282916); conditions: imaging, actives raise or lower the signal;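 note: phospho-histone H2A.x immunostain intensity per cell marking DNA damage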
Outline: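 Phospho-histone H2A.x immunofluorescence, multiplexed with Hoechst and c-Jun, quantified by high-content imaging. Compounds applied to HepG2 for 72 h across ten concentrations (0.39–200 uM, 0.5% DMSO), in duplicate; DMSO baseline.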

[2] = APR_HepG2_MitoMembPot_72hr: Apredica 72-hour HepG2 Assay for Mitochondrial Membrane Potential (AID 2282917); conditions: imaging, actives raise or lower the signal
Outline: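 HepG2 cells dosed 72 hr with compound at 0.39–200 uM in duplicate, 0.5% v/v DMSO final. Mitochondria stained with 250 nM MitoTracker Red CMXRos for 30 min before formaldehyde fixation, imaged by high-content fluorescence; bidirectional fit versus DMSO.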

[3] = APR_HepG2_MitoticArrest_72hr: Apredica 72-hour HepG2 Assay for Mitotic Arrest (AID 2282918); conditions: high-content imaging, actives raise or lower the signal
Outline: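 HepG2, 72 hr exposure, 0.39–200 uM in duplicate, 0.5% v/v DMSO final. Formaldehyde-fixed, Triton-permeabilized, anti-phospho-histone H3/FITC plus Hoechst. ArrayScan imaging at 20x; curves fit bidirectionally against DMSO baseline.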

[4] = APR_HepG2_MicrotubuleCSK_72hr: Apredica 72-hour HepG2 Assay for Microtubule CSK Stabilty (AID 2282919); conditions: HepG2 microtubule cytoskeleton, high-content imaging, actives raise or lower the signal
Outline: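 HepG2, 72 hr cmpd exposure, 0.39–200 uM (10 pts, duplicate), 0.5% DMSO. 3.7% formaldehyde fix, 0.5% Triton perm, anti-alpha-tubulin/Cy5 plus Hoechst. HCS fluorescence intensity; bidirectional fit vs DMSO baseline; taxol as positive control.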

[5] = APR_HepG2_P-H2AX_24hr: Apredica 24-hour HepG2 Assay for H2AX Phosphorylation (AID 2282920); conditions: high-content imaging, actives raise or lower the signal
Outline: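 HCS fluorescence imaging of phospho-H2A.x immunostain (with Hoechst 33342 nuclear counterstain) in HepG2 after 24 hr compound exposure; 10 concentrations, 0.39–200 uM, duplicate wells, 0.5% v/v DMSO. Gain or loss of signal fitted relative to DMSO baseline.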

[6] = APR_HepG2_StressKinase_72hr: Apredica 72-hour HepG2 Assay for Stress Kinase (AID 2282921); conditions: HepG2 stress kinase (phospho-c-Jun) imaging, actives raise or lower the signal
Outline: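 Stress kinase signal is phospho-c-Jun immunofluorescence (1:500 primary, Cy3 secondary) in fixed, permeabilized human HepG2 cells imaged at 20x. Exposure lasted 72 hr over ten concentrations from 0.39 to 200 uM, 0.5% DMSO, in duplicate. Bidirectional fit versus DMSO.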

[7] = APR_HepG2_p53Act_72hr: Apredica 72-hour HepG2 Assay for p53 Activation (AID 2282923); conditions: high-content imaging, actives raise or lower the signal;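 note: average cellular p53 protein immunofluorescence intensity in HepG2 cells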
Outline: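 After 72 h with compound (ten points, 0.39 to 200 uM, final DMSO 0.5% v/v), fixed HepG2 cells were labelled with sheep anti-p53 and Hoechst 33342 and imaged; gain or loss versus DMSO scored.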

[8] = APR_HepG2_MitoMass_72hr: Apredica 72-hour HepG2 Assay for Mitochondrial Mass (AID 2282924); conditions: high-content imaging, actives raise or lower the signal;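 note: MitoTracker Red CMXRos stain intensity per cell imaged as mitochondrial mass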
Outline: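 Read-out: MitoTracker Red fluorescence intensity from automated imaging (20x, six fields per well) in human HepG2 liver cells. Dosing ran 72 hr, 0.39–200 uM, 0.5% DMSO; bidirectional curve fitting versus DMSO baseline.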

[9] = APR_HepG2_NuclearSize_72hr: Apredica 72-hour HepG2 Assay for Nuclear Size (AID 2282925); conditions: high-content imaging, actives raise or lower the signal
Outline: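 Read-out: nuclear diameter from Hoechst 33342 images (ArrayScan, 20x, six fields/well), via cell-cycle image analysis. HepG2 were dosed 0.39–200 uM for 72 hr in 0.5% DMSO. Bidirectional fit relative to DMSO.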

[10] = APR_HepG2_StressKinase_24hr: Apredica 24-hour HepG2 Assay for Stress Kinase (AID 2282922); conditions: HepG2 stress kinase (phospho-c-Jun) imaging, actives raise or lower the signal
Outline: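 Read-out: phospho-c-Jun immunofluorescence (Cy3 secondary) quantified by high-content imaging at 20x, nuclei defined by Hoechst 33342. Human HepG2 liver cells dosed 24 hr, 0.39–200 uM, DMSO 0.5% v/v; gain or loss of signal fitted relative to DMSO.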

Measured: AC50

CC(C)(O)c1ccc(CNC(=O)c2cccnc2Oc2ccc(F)cc2)cc1
not listed: [10]
inactive: all other assays above

O=C(N[C@@H](c1ccccc1)[C@@H]1CCCCN1)c1cccc(C(F)(F)F)c1Cl
active: [1] 6.64 µM | [3] 9.47 µM | [5] 14.3 µM | [8] 34.3 µM
not listed: [7]
inactive: all other assays above

C=CCc1ccc(OC)c(OC)c1
not listed: [10]
inactive: all other assays above

O=NO
not listed: [7]
inactive: all other assays above

COC(=O)CCC(=O)OC
not listed: [10]
inactive: all other assays above

CCC(C)N(C)C(=O)c1cc2ccccc2c(-c2ccccc2Cl)n1 (stereo not drawn)
active: [2] 67.7 µM | [3] 65.8 µM | [5] 69.8 µM | [8] 66.4 µM
not listed: [10]
inactive: all other assays above

CC(=O)[C@@]1(O)CC[C@H]2[C@@H]3CCC4=CC(=O)CC[C@]4(C)[C@H]3CC[C@@]21C
not listed: [7]
inactive: all other assays above

CCCCCCCCCC[N+](C)(C)[O-]
active: [2] 169 µM | [3] 75 µM
not listed: [10]
inactive: all other assays above

CC(=O)OC1CC(C)OC(C)O1 (stereo not drawn)
not listed: [7]
inactive: all other assays above

CC(C)OC(=O)C(C)(C)Oc1ccc(C(=O)c2ccc(Cl)cc2)cc1
not listed: [7]
inactive: all other assays above

CC(=O)CC(c1ccccc1)c1c(O)c2ccccc2oc1=O (stereo not drawn)
not listed: [7]
inactive: all other assays above

CC(C)c1cccc(C(C)C)c1
not listed: [7]
inactive: all other assays above

CC(=O)O[C@]1(C(C)=O)CC[C@H]2[C@@H]3C=C(Cl)C4=CC(=O)[C@@H]5C[C@@H]5[C@]4(C)[C@H]3CC[C@@]21C
not listed: [7]
inactive: all other assays above

C#CC(O)C(CC)CCCC (stereo not drawn)
not listed: [7]
inactive: all other assays above

O=C(NS(=O)(=O)/C=C/c1cccs1)c1ccc(F)cc1Br
not listed: [7]
inactive: all other assays above

Cc1cc(SC2=C(O)C[C@@](CCc3ccc(N)cc3)(C(C)C)OC2=O)c(C(C)(C)C)cc1CO
not listed: [10]
inactive: all other assays above

CCCCCCC(C=O)=Cc1ccccc1
not listed: [7]
inactive: all other assays above

O=C(Oc1ccccc1)c1cccc(C(=O)Oc2ccccc2)c1
not listed: [7] | [10]
inactive: all other assays above

O=C(O)c1[nH]n(-c2ccc(S(=O)(=O)O)cc2)c(=O)c1N=Nc1ccc(S(=O)(=O)O)cc1
not listed: [10]
inactive: all other assays above

COC(=O)[C@H]1[C@H]2C[C@@H]3c4[nH]c5cc(OC)ccc5c4CCN3C[C@H]2C[C@@H](OC(=O)c2cc(OC)c(OC)c(OC)c2)[C@@H]1OC
active: [1] 23.9 µM | [2] 48 µM | [3] 16.3 µM | [4] 39.4 µM | [5] 30.1 µM | [7] 24.6 µM | [8] 28.8 µM
inactive: [6] | [9]

CC(=O)OCC(COC(C)=O)OC(C)=O
not listed: [7] | [10]
inactive: all other assays above

c1ccc2occc2c1
active: [8] 100 µM
not listed: [10]
inactive: all other assays above

O=C1NC(=O)C(c2ccccc2)(c2ccccc2)N1
not listed: [7] | [10]
inactive: all other assays above

NC=O
not listed: [7] | [10]
inactive: all other assays above

CCCC(=O)O
not listed: [7] | [10]
inactive: all other assays above

Cc1cc(Cc2ccc(N)c(C)c2)ccc1N
active: [8] 67.3 µM
not listed: [10]
inactive: all other assays above

N[C@@H](Cc1c[nH]c2ccccc12)C(=O)O
not listed: [7] | [10]
inactive: all other assays above

Nc1nc(=S)c2[nH]cnc2[nH]1
active: [1] 30.5 µM | [3] 21 µM
not listed: [7] | [10]
inactive: all other assays above

CC1=C(C)S(=O)(=O)CCS1(=O)=O
active: [1] 82.3 µM | [3] 33.1 µM | [7] 73.8 µM | [8] 35.9 µM
not listed: [10]
inactive: all other assays above

CC(COCC(C)OC(=O)c1ccccc1)OC(=O)c1ccccc1 (stereo not drawn)
not listed: [7] | [10]
inactive: all other assays above

CSc1ccc(Oc2ccc(S(N)(=O)=O)cc2CN(C)C)cc1C
active: [5] 92.5 µM
not listed: [7] | [10]
inactive: all other assays above

O=Cc1ccccc1C=O
not listed: [7] | [10]
inactive: all other assays above

CCCCCCCCCCCCCCCCO
not listed: [7] | [10]
inactive: all other assays above

Cc1ccc(-c2cc(C(F)(F)F)nn2-c2ccc(S(N)(=O)=O)cc2)cc1
active: [1] 100 µM | [5] 106 µM | [6] 111 µM
not listed: [7] | [10]
inactive: all other assays above

CC(C)NCC(O)c1ccc(O)c(O)c1 (stereo not drawn)
active: [1] 86.8 µM
not listed: [7] | [10]
inactive: all other assays above

C/C=C/c1ccc(OC)cc1
not listed: [7] | [10]
inactive: all other assays above

Oc1ccccc1O
inactive: [6] | [7] | [9]
active: [1] 53.2 µM | [5] 67.9 µM

COc1ccc(OC(F)(F)F)cc1CN[C@H]1CCCN[C@H]1c1ccccc1
inactive: [4] | [9]
active: [1] 28.3 µM | [2] 55.9 µM | [3] 17.7 µM | [5] 32.6 µM | [6] 28.8 µM | [7] 24.3 µM | [8] 62.3 µM

CN(C)CCCN1c2ccccc2Sc2ccc(Cl)cc21
active: [1] 81.2 µM | [2] 112 µM | [3] 26 µM | [5] 26 µM | [6] 107 µM | [7] 100 µM
inactive: [4] | [8] | [9]

CC(C)COC(=O)CCCCC(=O)OCC(C)C
not listed: [7] | [10]
inactive: all other assays above

C=CCCCCCCCCCCCC
active: [1] 98.6 µM | [5] 99 µM | [6] 98.5 µM | [7] 93.4 µM
not listed: [10]
inactive: all other assays above

CCCCc1nc2cccnc2n1Cc1ccc(-c2ccccc2-c2nnn[nH]2)cc1
active: [3] 67.1 µM | [4] 94.4 µM | [5] 48.6 µM | [8] 118 µM
not listed: [10]
inactive: all other assays above

CCCCCCCCCCCCCCOS(=O)(=O)O
active: [1] 110 µM | [2] 110 µM | [3] 98.5 µM | [5] 114 µM | [7] 111 µM | [8] 121 µM
inactive: [4] | [6] | [9]

CCc1nc(N)nc(N)c1-c1ccc(Cl)cc1
active: [1] 67.6 µM | [3] 110 µM | [7] 3.77 µM
not listed: [10]
inactive: all other assays above

CC(=O)O
inactive: [4] | [6] | [9]
active: [1] 92 µM | [2] 100 µM | [3] 92.8 µM | [5] 66.4 µM | [8] 0.0355 µM

CN(C)CCCN(C)CCCN(C)C
not listed: [10]
inactive: all other assays above

NCCOCCOCCN
active: [1] 6.09 µM | [3] 15.8 µM | [4] 96.6 µM | [5] 76.5 µM | [7] 7.09 µM | [8] 84.5 µM | [9] 3.84 µM
inactive: [2] | [6]

— PubChem BioAssay (EPA / NIEHS)
